Screening data: PubChem BioAssay, National Center for Advancing Translational Sciences (NCATS)
Hits are enriched below; roughly 11% of the tested compounds scored in any of these assays.
hNpr1 antagonist: blocks ANP-stimulated signaling of human Npr1 receptor. 76,000 tested, 1.6% active. HEK293 hNpr1 GloSensor cGMP, ANP-stimulated luminescence. Potency, µM (doses to about 46.3 µM), for inactives: at the top dose activity change, negative = inhibition, most hits filed as inhibitors. P16066; also: % is scaled to controls: 0 for no effect and ±100 for the full control effect; nearly all actives have a fitted effect of over 60% in size
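Compound pre-incubated 30 min at room temperature on GloSensor-loaded HEK293 cells stably carrying hNpr1 and the pGS-40F cGMP biosensor. Stimulation uses hNppA at 0.1 nM final; luminescence is taken at baseline and 20 min post-agonist.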
NIH3T3 tox: NIH 3T3 cell cytotoxicity. NIH 3T3 viability, CellTiter-Glo ATP luminescence, 48-72 h. Potency, µM (series often up to 96.7 µM), for the others: at the highest dose activity change, negative = cytotoxicity, most hits filed as inhibitors. 94,000 tested, 4.3% active; active = well fitted curve in the direction sought with a large enough effect; inconclusive = small, poorly fitted or top-dose-only effect, or another doubt; inactive = no such curve, though single readings can be large; an effect the other way counts as inactive or inconclusive; also: % is scaled to controls: 0 for no effect and ±100 for the full control effect; nearly all actives have a fitted effect of over 55% in size
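Cytotoxicity was measured by CellTiter-Glo ATP luminescence after 48 or 72 h compound exposure at 37 °C. Mouse NIH 3T3 fibroblasts were seeded at 400 cells/well and dosed by 23 nL pin transfer.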
HEK293 tox: HEK 293 cell cytotoxicity; AID 1345083; Potency, µM (top dose mostly 115 µM), inactives show at the highest dose activity change, negative = cytotoxicity, usual class: inhibitors; 94,000 tested, 6.6% active; HEK 293 viability, ATP luminescence (CellTiter-Glo), 48-72 h; active = well fitted curve in the direction sought with a large enough effect; inconclusive = small, poorly fitted or top-dose-only effect, or another doubt; inactive = no such curve, though single readings can be large; an effect the other way counts as inactive or inconclusive; also: % is scaled to controls: 0 for no effect and ±100 for the full control effect; nearly all actives have a fitted effect of over 60% in size
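Cells seeded first (HEK 293, 250 cells/well), then compound added by pintool. Incubation ran 48 or 72 hr at 37 degree Celsius. CellTiter-Glo was added and luminescence imaged after 10 min at room temperature.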
FLuc inh: inhibitors of firefly (Photinus pyralis) luciferase; purified P. pyralis luciferase, luminescence, biochemical; Potency, µM (series often up to 115 µM), most hits filed as inhibitors; 76,000 tested, 2.5% active; AID 1347043; active = well fitted curve in the direction sought with a large enough effect; inconclusive = small, poorly fitted or top-dose-only effect, or another doubt; inactive = no such curve, though single readings can be large; an effect the other way counts as inactive or inconclusive; also: % is scaled to controls: 0 for no effect and ±100 for the full control effect; nearly all actives have a fitted effect of over 65% in size
Target sequence (P08659 whole entry, looked up): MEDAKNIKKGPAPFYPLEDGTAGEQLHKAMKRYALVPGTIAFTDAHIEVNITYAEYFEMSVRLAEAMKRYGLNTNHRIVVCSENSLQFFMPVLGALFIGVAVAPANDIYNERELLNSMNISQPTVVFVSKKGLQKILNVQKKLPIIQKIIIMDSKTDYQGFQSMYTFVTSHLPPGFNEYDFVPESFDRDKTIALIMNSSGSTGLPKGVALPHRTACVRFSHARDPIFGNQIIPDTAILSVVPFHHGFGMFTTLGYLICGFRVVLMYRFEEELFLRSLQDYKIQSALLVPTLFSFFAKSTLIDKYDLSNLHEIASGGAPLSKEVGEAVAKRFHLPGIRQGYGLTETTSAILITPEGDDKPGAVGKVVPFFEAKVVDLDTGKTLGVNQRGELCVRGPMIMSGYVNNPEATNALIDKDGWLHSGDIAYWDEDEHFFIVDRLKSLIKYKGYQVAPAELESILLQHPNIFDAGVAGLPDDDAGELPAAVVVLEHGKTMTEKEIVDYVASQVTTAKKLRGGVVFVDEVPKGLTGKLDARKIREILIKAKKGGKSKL
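Cell-free enzyme assay, 10nM P. pyralis luciferase, luciferin and ATP each at 10uM. Inhibition profiled over a 6-point titration, read as luminescence.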
Npr1 antag conf: hNpr1 antagonism, confirmation assay; shares compounds with hNpr1 antagonist; HEK293 hNpr1 cGMP GloSensor luminescence, ANP-stimulated; Potency, µM (highest dose often 57.6 µM), inactives show top-dose activity change, negative = inhibition, usual class: inhibitors; 1,400 tested, 76% active; AID 1347044; also: nearly all actives have a fitted effect of over 70% in size
NPR2 antag: selectivity test of Npr1 antagonists against human Npr2 | HEK293 hNpr2 GloSensor cGMP luminescence, CNP-stimulated | 1,400 tested, 67% active | AID 1347046 | shares compounds with hNpr1 antagonist | Potency, µM (top dose mostly 57.6 µM), for the others: at the highest dose activity change, negative = inhibition, usual class: inhibitors; also: nearly all actives have a fitted effect of over 70% in size
FLuc inh counter: FLuc enzyme inhibition, Npr1 counter-screen | shares compounds with hNpr1 antagonist | purified FLuc enzyme, luminescence, Km substrate | Potency, µM (titrated, usually from 57.6 µM), inactives show top-dose activity change, negative = inhibition, most hits filed as inhibitors | 1,400 tested, 0.7% active; active = well fitted curve in the direction sought with a large enough effect; inconclusive = small, poorly fitted or top-dose-only effect, or another doubt; inactive = no such curve, though single readings can be large; an effect the other way counts as inactive or inconclusive; also: series mostly up to about 58 µM; 0% is about no effect
GloSensor ctrl: control cell line activity, Npr1 antagonist counter-screen. HEK293 GloSensor cGMP, SNP-stimulated, luminescence. Potency, µM (series often up to 57.6 µM), for the others: at the highest dose activity change, negative = inhibition, most hits filed as inhibitors. shares compounds with hNpr1 antagonist. 1,400 tested, 69% active; also: % is scaled to controls: 0 for no effect and ±100 for the full control effect; nearly all actives have a fitted effect of over 70% in size
* = called active by the depositor; i = inactive; ? = inconclusive; nt = no result shown; [ ] = dose if it differs, or a comment. Unless noted, calls follow the shape of the full dose curve. Potency is read from the fitted curve at half-maximal effect.

SMILES	hNpr1 antagonist	NIH3T3 tox	HEK293 tox	FLuc inh	Npr1 antag conf	NPR2 antag	FLuc inh counter	GloSensor ctrl
COc1cccc(-c2noc(CC3CCN(C(=O)c4ccc(C)cc4)CC3)n2)c1	3.5µM*	?	?	i	4.8µM*	5.4µM*	2%	4.3µM*
CCN1CCN(C(=O)c2cc(C(C)(C)C)nc3c2cnn3C)CC1	nt	?	-26%[172 µM]	nt	nt	nt	nt	nt
O=C(Nc1ccc(F)cc1F)c1cnc(-c2ccc(F)cc2)nc1-c1ccncc1	-17%	-15%	-22%	i	nt	nt	nt	nt
COc1ccccc1Nc1ccnc(N2CCCC(C(=O)N3CCOCC3)C2)n1 (stereo not given)	nt	-42%	?	nt	nt	nt	nt	nt
O=C(Nc1ccncn1)[C@@H]1C[C@@H](c2ccc(F)cc2)N(CCOc2ccccc2)C1	?	?	?	i	nt	nt	nt	nt
COc1ccc(F)cc1Nc1cnc2ccc(N(C)Cc3cccnc3)nn12	7.9µM*	?	35µM*	i	25µM*	25µM*	-5%[86.2 µM]	18µM*
CNC(=O)c1cc(C2CC2)nc2onc(C3CCN(C(=O)Cc4cccc(Cl)c4)C3)c12 (stereo not given)	nt	-17%	?	nt	nt	nt	nt	nt
O=C1CCN(CC(O)CC(F)(F)F)c2ccc(F)cc2CN1C1CCCC1 (stereo not given)	nt	-31%	?	nt	nt	nt	nt	nt
COc1cccc(CCC(=O)N2CCC(Cc3nc(-c4cccc(OC)c4)no3)CC2)c1	16µM*	?	?	i	22µM*	22µM*	1%	17µM*
CCCC(=O)N1CCC(N2C(=O)C3(CCCCC3)C2c2ccncc2)CC1 (stereo not given)	2%	-6%	-8%	i	nt	nt	nt	nt
C=CCNC(=O)c1coc(COc2ccc3ccc(OC)cc3c2)n1	10µM*	?	45µM*	i	24µM*	22µM*	-11%	22µM*
COc1ccc(C2(C(=O)N3CCCC(c4nc(CCOCC5CC5)no4)C3)CC2)cc1 (stereo not given)	-24%	-7%	?	i	nt	nt	nt	nt
O=C1Nc2ccc(-c3ccsc3)cc2C(=O)N2C[C@@H](NS(=O)(=O)c3ccc(F)cc3)C[C@@H]12	4%	-23%	-15%	i	nt	nt	nt	nt
Cc1noc(C2CC3(CCN(C(=O)c4cc(C)n(C)n4)CC3)CN2C)n1 (stereo not given)	nt	-5%	-8%	nt	nt	nt	nt	nt
CC(=O)c1ccc(N2CCN(C(=O)c3cc4n(n3)CC(c3ccc(Cl)cc3)OC4)CC2)cc1 (stereo not given)	11µM*	?	?	i	22µM*	24µM*	-2%	24µM*
CC1Oc2ccc(NS(=O)(=O)c3cccc(Cl)c3)cc2CN(Cc2ccccc2F)C1=O (stereo not given)	?	?	50µM*	i	?	-27%	3%	-7%
COc1ccc(-c2noc([C@@H]3C[C@H](NS(=O)(=O)c4ccc5ccccc5c4)CN3C)n2)cc1	20µM*	?	?	i	24µM*	24µM*	?	19µM*
COc1ccc(NC(=O)c2cccc3c2CCN3C(=O)c2ccc(F)cc2)cc1OC	-30%	2%	-2%	?	nt	nt	nt	nt
COCCCNC(=O)c1ccc2nnc(-c3ccc(F)cc3)n2c1	nt	i	i	nt	nt	nt	nt	nt
Cc1nc(-c2ccc(F)cc2)n(CC(=O)NCc2ccc(F)cc2)c(=O)c1CCO	-2%	-25%	-9%	i	nt	nt	nt	nt
COc1ccc(-c2cc(N3CCCN(C(=O)Cc4ccc(C)cc4)CC3)n[nH]2)cc1	?	?	?	i	nt	nt	nt	nt
CNC(=O)c1cc(C)nc2onc(C3CCN(C(=O)c4cccnc4)C3)c12 (stereo not given)	nt	-5%	3%	nt	nt	nt	nt	nt
CN1CCN(C(=O)c2ccc3nc(-c4ccccn4)oc3c2)CC1	nt	-6%	i	nt	nt	nt	nt	nt
CC(C)c1ccc(NC(=O)N[C@H]2CO[C@H]3[C@@H]2OC[C@H]3OC(=O)Nc2ccc(Oc3ccccc3)cc2)cc1	?	?	?	i	19µM*	19µM*	0%	19µM*
COc1ccc(CN2Cc3[nH]cnc3C[C@H]2C(=O)NCc2ccccc2)c2ccccc12	?	?	89µM*	i	?	?	0%[86.2 µM]	-23%[86.2 µM]
SMILES	hNpr1 antagonist	NIH3T3 tox	HEK293 tox	FLuc inh	Npr1 antag conf	NPR2 antag	FLuc inh counter	GloSensor ctrl
O=C1CCN(CC(O)C(F)(F)F)c2ccc(F)cc2CN1Cc1ccco1 (stereo not given)	nt	?	-19%	nt	nt	nt	nt	nt
O=C(Nc1ccc(Oc2ccccc2)cc1)O[C@@H]1CO[C@H]2[C@@H]1OC[C@@H]2n1nnnc1SC1CCCC1	10µM*	?	25µM*	i	17µM*	17µM*	1%	14µM*
CCCc1nc(C(=O)N(C)CCCc2cnn(C)c2)cs1	3%	5%	-8%	i	nt	nt	nt	nt
Cc1nn2c(c1-c1cccnc1N1CCOCC1)N(CCc1ccccc1)CCC2	4µM*	?	25µM*	i	35µM*	31µM*	-6%[86.2 µM]	?
O=C(Cc1c[nH]c2ncc(-c3ccc(F)c(Cl)c3)cc12)NCc1cccnc1	22µM*	?	?	i	40µM*	31µM*	-3%[86.2 µM]	28µM*
COc1cccc(CCC(=O)N2CCC(Cc3nc(-c4ccc(F)cc4)no3)CC2)c1	11µM*	?	?	i	14µM*	17µM*	3%	11µM*
O=C(c1ccccc1OC1CCN(C2Cc3ccccc3C2)CC1)N1CCCCC1	0%	-20%	?	i	nt	nt	nt	nt
O=C(Nc1ccccc1)c1cnc2n1CCN(Cc1cccc(O)c1)CC2	-1%[70.6 µM]	?	?	?	nt	nt	nt	nt
